# Results published in PubChem BioAssay (NCATS).
# “And” between values parts separate entries of the source, which are not always exact repeats. Equal values may be shown once. Results filed as inconclusive are left out. Where a call stands in place of a potency, no number is given. The source made the active and inactive calls. Calls come from the whole dose curve; as a rule, active = well fitted cell-killing curve with a large enough effect; inconclusive = small, poorly fitted or top-dose-only effect; inactive = flat fitted curve, though single readings scatter.
# Assay: qHTS of pediatric cancer cell lines to identify multiple opportunities for drug repurposing: Primary screen for BT-12 cells (AID 1347101); note: nearly all actives have a fitted effect of over 25% in size
# Settings: BT-12 viability, CellTiter-Glo luminescence, 48 h; series mostly up to 57.3 µM
# Text: Drug repurposing or repositioning has been offered as a strategy for drug development in oncology programs. This approach has special potential for childhood cancers and other rare or orphan diseases, where the expected return on new drug development has been a disincentive to pharmaceuticals.
# In this project we exploit the poly-pharmacology of drugs to discover new indications via phenotypic screening of a panel of 19 well-characterized cell lines derived from solid tumors seen in children and adolescents. The goal is to identify approved drugs with previously unrecognized anticancer properties that has the potential to reveal new mechanisms and biological processes involved in carcinogenesis or drug resistance. We employed a titration-based paradigm (quantitative high-throughput screening or qHTS), where all compounds were tested at multiple concentrations for their effect on cell viability. Concentration-response curves (CRCs) were derived directly from the primary screen, and both potency and efficacy values were used to identify compounds with robust bioactivity profiles. We screened the NIH Chemical Genomics Center (NCGC) Pharmaceutical Collection (NPC) and Mechanism Interrogation Plate (MIPE) small molecule collections of approved and investigational compounds against these cell lines; and measured metabolically active cells after 48 hours of compound treatment as a proxy for cell viability.
# Assay Submitter: Nathalia J. Martinez, National Center for Advancing Translational Sciences, National Institutes of Health, Rockville, MD, USA; email: natalia.martinez@nih.gov
# [1] Shen, M et al. Quantitative high-throughput phenotypic screening of pediatric cancer cell lines identifies multiple opportunities for drug repurposing. Oncotarget 2017 Dec 19;9(4):4758-4772. PMID 29435139.
# The cells were obtained from University of North Carolina (UNC), Pediatric Preclinical Testing Program (PPT), and Coriell Institute (CI).
# qHTS cell viability assay:
# Cells were assayed in growth media at a density of 500-1,000 cells/well. Five microliters of cells were dispensed into 1,536-well, white, solid-bottom, TC-treated plates (Greiner Bio One) using a multidrop dispenser and incubated at 37 degrees C, 5% CO2, under a humidified atmosphere for 5 hours. Twenty-three nanoliters of compounds and controls (neutral control DMSO or positive control bortezomib at final concentration of 2.3 µM) were subsequently transferred by Kalypsys pintool. For primary screens, the MIPE collection was tested at 11-point dilutions (final concentrations range from 0.78 nM to 46 µM) and the NPC collection at 8-point dilutions (final concentrations range from 0.59 nM to 46 µM). Compounds tested in follow-up screens were assayed at 11-point dilutions. Cells were incubated for 48 hours, followed by addition of 3 µL of CellTiter-Glo (Promega). After a 15 min incubation at room temperature, samples were analyzed for luminescence intensity using a ViewLux High-throughput CCD imager equipped with clear filters.
# Potency is the fitted concentration of half-maximal effect.
row,SMILES,Potency
1,CCCNC(=O)NS(=O)(=O)c1ccc(Cl)cc1,inactive
2,Cc1ccccc1C(C(=O)NC1CCCCC1)N(C(=O)Cn1ccnc1C)c1cccc(F)c1 (stereo not given),inactive
3,O=C(O)c1ccc(-c2c[nH]c3ncc(-c4ccccc4)cc23)cc1C1CCCC1,inactive
4,CC(C(=O)O)c1ccc(-c2ccccc2)c(F)c1 (stereo not given),inactive
5,Cc1nc(N)sc1-c1ccnc(Nc2ccc(N3CCOCC3)cc2)n1,24.3 µM (active)
6,N[C@H](CSC(c1ccccc1)(c1ccccc1)c1ccccc1)C(=O)O,27.3 µM (active)
7,CO[C@H]1C[C@@H]2CC[C@@H](C)[C@@](O)(O2)C(=O)C(=O)N2CCCC[C@@H]2C(=O)O[C@H]([C@H](C)C[C@@H]2CC[C@H](OP(C)(C)=O)[C@H](OC)C2)CC(=O)[C@H](C)C=C(C)[C@@H](O)[C@@H](OC)C(=O)[C@H](C)C[C@H](C)C=CC=CC=C1C,27.3 µM (active)
8,O=C(CCCCCCC(=O)Nc1ccccc1)NO,6.92 µM (active) and 17.2 µM (active)
9,CC(C)C(=O)Oc1ccc(CO)cc1[C@H](CCN(C(C)C)C(C)C)c1ccccc1,inactive
10,COc1ccc(-c2coc3cc(O)cc(O)c3c2=O)cc1,inactive
11,CCN1CCC[C@H]1CNC(=O)c1cc(S(N)(=O)=O)ccc1OC,inactive
12,C[N+](C)(C)CCCCCC[N+](C)(C)C,inactive
13,CCOC(=O)C1=C(N)Oc2ccc(Br)cc2C1C(C#N)C(=O)OCC (stereo not given),inactive
14,Cc1nnc(C(C)C)n1C1C[C@H]2CC[C@@H](C1)N2CC[C@H](NC(=O)C1CCC(F)(F)CC1)c1ccccc1 (stereo not given in full),inactive
15,COC(=O)N[C@H](C(=O)N1CCC[C@@H]1c1ncc(-c2ccc(-c3ccc(-c4cnc([C@@H]5CCCN5C(=O)[C@@H](NC(=O)OC)C(C)C)[nH]4)cc3)cc2)[nH]1)C(C)C,34.3 µM (active)
16,OC[C@@H](O)[C@H](O)[C@H](O)[C@@H](O)CO,inactive
17,COCCOc1nc(-c2ccc(Cl)c(Cl)c2)n(-c2ccc(NC(=O)CCl)cc2)n1,5.44 µM (active)
18,COc1cc(NC(=O)c2ccc(-c3ccc(Cl)cc3)o2)cc(OC)c1,inactive
19,C[C@]12CCC3c4ccc(O)cc4CCC3C1CCC2=O (stereo not given in full),inactive
20,Nc1ncnc2c1ncn2[C@@H]1O[C@@H](CO)[C@H](O)[C@H]1O,inactive

row,SMILES,Potency
1,CC1(C)CCC(CN2CCN(c3ccc(C(=O)NS(=O)(=O)c4ccc(NCC5CCOCC5)c([N+](=O)[O-])c4)c(Oc4cnc5[nH]ccc5c4)c3)CC2)=C(c2ccc(Cl)cc2)C1,30.6 µM (active)
2,N#CC(=C(N)Sc1ccccc1N)C(C#N)=C(N)Sc1ccccc1N,13.7 µM (active)
3,CC1(C)CCC2=C(O1)c1ccccc1C(=O)C2=O,30.6 µM (active)
4,COc1cc(Nc2ncc(F)c(Nc3ccc4c(n3)NC(=O)C(C)(C)O4)n2)cc(OC)c1OC,inactive
5,CN1C[C@H]2c3ccccc3Oc3ccc(Cl)cc3[C@@H]2C1,inactive
6,O=C(NCCN1CCOCC1)c1ccc(Cl)cc1,inactive
7,CCOC1OC(=O)C[C@H]1NC(=O)[C@@H]1CCCN1C(=O)[C@@H](NC(=O)c1ccc(N)c(Cl)c1)C(C)(C)C (stereo not given in full),1.37 µM (active)
8,COc1ccc(-c2nc(N3CCOCC3)c3sc(CN(C)c4ncc(C(=O)NO)cn4)cc3n2)cn1,0.0086 µM (active)
9,O=C(O)c1cc(O)c2c(c1)C(=O)c1cccc(O)c1C2=O,inactive
10,O=C1NC(=O)C(c2ccccc2)(c2ccccc2)N1,inactive
11,O=C(OCC#CCSc1nnc(-c2cccc3ccccc23)o1)c1cc2ccccc2s1,inactive
12,CC=CCC=CCCC(=O)[C@H]1O[C@@H]1C(N)=O,inactive
13,O=c1cc(-c2ccccc2)oc2cc(O)cc(O)c12,inactive
14,CC(=NNC(=S)N1CCC1)c1ccccn1,0.0014 µM (active)
15,O=C(O)c1ccccc1C(=O)Nc1ccc(-c2ccccc2)cc1,inactive
16,CCNc1cc(NC2CCC(O)CC2)nc(Nc2ccc3c(ccn3Cc3ccccc3)c2)n1 (stereo not given),27.3 µM (active)
17,O=C(Nc1c(Cl)cncc1Cl)c1ccc(OC(F)F)c(OCC2CC2)c1,inactive
18,CCCCCCCCCCCC1=C(O)C(=O)C=C(O)C1=O,0.0432 µM (active)
19,COc1ccc(-c2coc3cc(O)ccc3c2=O)cc1,inactive
20,Cc1ccc(C(=O)Nc2cccc(C(F)(F)F)c2)cc1Nc1nc(-c2cccnc2)nc2c1cnn2C,24.3 µM (active)
